Compounds with a hit are over-represented: about 4.2% of the library has one in this group of screens.
ssDAF12 agonist: activators of S. stercoralis DAF-12 nuclear receptor; HEK293 ssDAF-12/GRIP1 lit1-tk-luc reporter, luminescence; % of 3 µM dafachronic acid response; activation, % at 6.8 µM; 370,000 compounds, 1% hits;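 active = activation above the mean over all tested compounds plus 3 SD, cut at about 0.9% in these data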;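 also: 0% = DMSO-only wells and 100% = 3 µM delta7-dafachronic acid wells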
DAX1 StAR inh: inhibitors of DAX1 repression of SF-1 activated StAR promoter. 370,000 compounds, 1.1% hits. inhibition, % at 6.8 µM. HEK293T StAR-luciferase reporter, SF-1/DAX-1 repression relief;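 active = inhibition above the mean over all tested compounds plus 3 SD, cut at about 3.6% in these data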;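 also: 0% = DAX-1 cells with DMSO and 100% = cells lacking DAX-1 with DMSO; higher inhibition means more luminescence from relief of DAX-1 repression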
hgDAF-12 ag: activates the H. glycines DAF-12 receptor ligand-binding domain | HEK293 GAL4-hgDAF12 UAS-luciferase reporter, agonist luminescence; normalized to butyrate control | activation, % at 6.8 µM | 370,000 compounds, 1.8% hits | AID 687014;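 active = activation above a cutoff set at the mean of all screened compounds plus 3 SD, cut at about 10% in these data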;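 also: 0% = DMSO wells and 100% = sodium butyrate wells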
SMARCA2 act: SMARCA2 function activation, primary screen; AID 652017; MG213 cells, MMTV-luciferase reporter, dexamethasone, overnight; activation, % at 9.1 µM; 370,000 compounds, 1% hits; in the data active = activation above about 7.8%;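 also: 0% = vehicle wells and 100% = reference activator wells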
hcDAF-12 act: H. contortus DAF-12 activation, primary screen. HEK293 hcDAF-12 lit1-tk-luc reporter, luminescence; 0% DMSO, 100% Δ7-dafachronic acid. activation, % at 6.8 µM. 370,000 compounds, 1.4% hits. AID 652067;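 active = activation above the mean of all tested compounds plus 3 SD, cut at about 5.5% in these data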;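 also: 100% = response to 3 µM Δ7-dafachronic acid high control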
SMARCA2 conf: confirmation of SMARCA2 (BRM) function activators; shares compounds with SMARCA2 act; MG213 cells, MMTV-luciferase with dexamethasone, luminescence, overnight; MG213 cells expressing E1A, Rb sequestered; DMSO wells 0%, reference activator 100%; activation, % at 9.1 µM; 3,500 compounds, 30% hits;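 active = activation above its plate's cutoff, the mean activation of tested wells plus 3 SD, cut at about 7.9% in these data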
VP16 Luc act: activates GAL4-VP16 luciferase, flagging SMARCA2 activator hits; AID 686939; shares compounds with SMARCA2 act; 3,500 compounds, 41% hits; HEK293 GAL4-VP16 pG5luc reporter, luciferase luminescence; scaled: DMSO wells 0%, SAHA wells 100%; activation, % at 9.1 µM;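 active = activation above the solvent-only control well mean plus 3 SD, averaged across control plates, cut at about 5.2% in these data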
* = called active by the depositor; nt = no result given.

SMILES	ssDAF12 agonist	DAX1 StAR inh	hgDAF-12 ag	SMARCA2 act	hcDAF-12 act	SMARCA2 conf	VP16 Luc act
COc1ccc(Sc2cccc3c2S(=O)(=O)N([C@H](C)c2ccccc2)C[C@@H](COCc2ccccc2)O3)cc1OC	-1	1	-2	5	0	nt	nt
Cc1nn(C)cc1/C=N/NC(=O)c1ccco1	-1	1	8	9.1*	2	8	2
CC(On1c(-c2ccccc2)nc2ccc(Cl)cc21)C(=O)O (stereo unspecified)	0	1	4	5	0	nt	nt
CCCCNC(=O)c1nc(C2CCN(S(=O)(=O)c3c(OC)cccc3OC)CC2)oc1-c1ccccc1	-1	-1	-5	3	-3	nt	nt
CCOc1ccc(NC(=O)C/C(C)=N/NC(=O)c2cnccn2)cc1	-1	1	5	8.9*	3	3	3
CC(C)C[C@@H]1COc2cccc(N3CCCC3)c2S(=O)(=O)N1C	-2	-1	-4	-1	-2	nt	nt
CC(=O)c1ccc(OCCCC(=O)OCc2nnc(-c3ccc(Cl)cc3)o2)cc1	-2	0	-1	8.3*	0	8.4*	0
CC(=O)c1ccc(NC(=O)c2cccs2)cc1	1	3	7	12*	5	10*	10*
O=C(CSc1nnc(-c2cccnc2)o1)Nc1nccs1	-1	2	4	9.1*	2	5	2
Cc1ccc(C)c(S(=O)(=O)N2CCN(c3nc(CN4CCOCC4)nc4sc(C)c(C)c34)CC2)c1	-1	-1	-4	9.1*	-2	0	0
CCOC(=O)c1ccc(COc2ccc(C(C)C)cc2)o1	0	4	10	10*	2	13*	14*
Cc1cccc(C)c1NC(=O)CN(C)C(=O)CCC(=O)N1CCOCC1	-2	0	2	-3	-1	nt	nt
O=C(NCc1cccnc1)Nc1ccc(Cl)c(Cl)c1	-1	0	2	8.1*	0	1	3
CCOC(=O)[C@@]12CN(C(=O)OC(C)(C)C)CC=C1N(Cc1ccc(OC)cc1)C(=O)[C@H]2CC(=O)NCC1CCCCC1	-2	-1	2	-2	-4	nt	nt
O=C(NC(=O)c1ccc(F)cc1)Nc1nc(-c2cccs2)cc(C(F)(F)F)n1	-2	0	1	8.4*	-2	-2	0
Cc1noc(NS(=O)(=O)c2ccc(N/C=C\C(=O)c3ccc(F)cc3)cc2)c1C	0	2	7	10*	2	5	1
CCC(C)(C(=O)NC1CCCCC1)N(C(=O)c1ccccn1)c1ccccc1 (stereo unspecified)	-1	-1	1	0	1	nt	nt
COC(=O)[C@]12C[C@H](CC(=O)N3CCCC3)C(=O)N(Cc3ccccc3)C1=C[C@H](COCc1ccccc1)O[C@@H]2C	-1	-1	-2	-2	-2	nt	nt
Cc1cccc(C)c1Nc1nnc(SCC(=O)NCc2ccco2)s1	-1	0	-1	-2	-1	nt	nt
COc1ccc(C2SCC(=O)N2c2nc3ccccc3s2)cc1 (stereo unspecified)	0	0	1	-5	2	nt	nt
c1ccc2ncc(-n3cnnn3)cc2c1	-1	0	2	1	2	nt	nt
COc1ccc(-c2cn3cc(C(=O)NN)ccc3n2)cc1	-1	2	12*	11*	1	8.8*	5.4*
Cc1ccc(NCCC(=O)c2cccc([N+](=O)[O-])c2)c(C)c1	-2	0	2	8.6*	1	7	3
Cc1ccc(C(=O)CCC(=O)OCC(=O)NNC(=O)c2ccc([N+](=O)[O-])cc2)cc1	-1	1	2	9.3*	3	0	1
O=C(CCNc1ccc(F)c(Cl)c1)c1ccco1	-2	0	3	7	0	nt	nt
SMILES	ssDAF12 agonist	DAX1 StAR inh	hgDAF-12 ag	SMARCA2 act	hcDAF-12 act	SMARCA2 conf	VP16 Luc act
Cc1ccc2nc(-c3ccccc3O)c(Nc3ccc4c(c3)OCCO4)n2c1	-1	0	0	-1	2	nt	nt
CN1CCc2c(sc3c2C(=O)NC(c2cccs2)N3)C1 (stereo unspecified)	-1	0	7	11*	3	4	2
Cc1ccc(-n2c(C)cc(C=C(C#N)C#N)c2C)cc1	-1	0	-1	12*	-2	1	2
Nc1nc2ccccc2n1C(=O)c1ccco1	-1	2	9	3	3	nt	nt
Fc1ccc(-c2nc3ccc(Cl)cn3c2Cc2ccsc2)cc1	-1	1	9	-1	-1	nt	nt
Cc1ccc(C2=NN(C(=O)CCC(=O)O)C(c3ccc4c(c3)OCO4)C2)cc1 (stereo unspecified)	-1	0	0	-1	1	nt	nt
Cc1ccc2c(c1)sc1nc(=O)n(-c3ccccc3)c(=O)n12	-1	2	12*	12*	2	8.4*	12*
COc1ccc(OCC(=O)NC(=S)Nc2ccccc2F)cc1	-1	0	5	9.8*	1	2	1
CCOc1ncccc1C(=O)N1CCN(c2ccc(C(F)(F)F)cn2)CC1	-3	-2	-4	-5	-3	nt	nt
O=C(Cc1c[nH]c2ccccc12)Nc1ccc(Nc2cccnc2)c(-c2cccc(Cl)c2)c1	-2	-1	-5	-1	-1	nt	nt
COc1ccc(-c2cc3ccc(OCC(C)=O)cc3oc2=O)cc1OC	-1	3	4	6	4	nt	nt
COc1ccccc1C(=O)Nc1nsc(-c2ccccc2)n1	-1	3	10	8.8*	2	13*	15*
CN1CCN(c2ccccc2NC(=S)NC(=O)c2cc3ccccc3o2)CC1	-1	0	0	-2	-1	nt	nt
O=C1CN(c2ccccc2)C(=S)N1C(=O)c1ccc(Br)cc1	1	2	14*	8.8*	4	7	16*
COc1cccc(NC(=O)CCC2CCN(C(=O)C3CC=CCC3)CC2)c1 (stereo unspecified)	-1	0	-1	8.0*	-1	-3	2
CC(=O)Nc1ccc2sn(-c3ccccc3)c(=O)c2c1	-1	1	0	17*	0	8.8*	1
